Measurements from PubChem BioAssay (NCATS).
Inconclusive results are not listed. A call without a number means that no potency is given here. Calls of active or inactive are those of the source. The call rests on the fitted dose curve; in most records, active means well fitted inhibition curve with a large enough effect; inconclusive means small, poorly fitted or top-dose-only effect; inactive means flat fitted curve, though single readings scatter.

The molecules below were run against Voltage-gated inwardly rectifying potassium channel KCNH2 (Homo sapiens) (UniProt Q12809) (assay: qHTS Assay for Small Molecule Inhibitors of the Human hERG Channel Activity (AID 588834;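 further: top concentration of the series differs between compounds; lower thallium flux fluorescence means stronger hERG block; nearly all actives have a fitted effect of over 50% in size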)). Details: U2OS BacMam hERG, FluxOR thallium flux fluorescence; series mostly up to 46.1 µM.
Voltage-gated inwardly rectifying potassium channel KCNH2 (Homo sapiens), sequence (Q12809 whole entry, looked up): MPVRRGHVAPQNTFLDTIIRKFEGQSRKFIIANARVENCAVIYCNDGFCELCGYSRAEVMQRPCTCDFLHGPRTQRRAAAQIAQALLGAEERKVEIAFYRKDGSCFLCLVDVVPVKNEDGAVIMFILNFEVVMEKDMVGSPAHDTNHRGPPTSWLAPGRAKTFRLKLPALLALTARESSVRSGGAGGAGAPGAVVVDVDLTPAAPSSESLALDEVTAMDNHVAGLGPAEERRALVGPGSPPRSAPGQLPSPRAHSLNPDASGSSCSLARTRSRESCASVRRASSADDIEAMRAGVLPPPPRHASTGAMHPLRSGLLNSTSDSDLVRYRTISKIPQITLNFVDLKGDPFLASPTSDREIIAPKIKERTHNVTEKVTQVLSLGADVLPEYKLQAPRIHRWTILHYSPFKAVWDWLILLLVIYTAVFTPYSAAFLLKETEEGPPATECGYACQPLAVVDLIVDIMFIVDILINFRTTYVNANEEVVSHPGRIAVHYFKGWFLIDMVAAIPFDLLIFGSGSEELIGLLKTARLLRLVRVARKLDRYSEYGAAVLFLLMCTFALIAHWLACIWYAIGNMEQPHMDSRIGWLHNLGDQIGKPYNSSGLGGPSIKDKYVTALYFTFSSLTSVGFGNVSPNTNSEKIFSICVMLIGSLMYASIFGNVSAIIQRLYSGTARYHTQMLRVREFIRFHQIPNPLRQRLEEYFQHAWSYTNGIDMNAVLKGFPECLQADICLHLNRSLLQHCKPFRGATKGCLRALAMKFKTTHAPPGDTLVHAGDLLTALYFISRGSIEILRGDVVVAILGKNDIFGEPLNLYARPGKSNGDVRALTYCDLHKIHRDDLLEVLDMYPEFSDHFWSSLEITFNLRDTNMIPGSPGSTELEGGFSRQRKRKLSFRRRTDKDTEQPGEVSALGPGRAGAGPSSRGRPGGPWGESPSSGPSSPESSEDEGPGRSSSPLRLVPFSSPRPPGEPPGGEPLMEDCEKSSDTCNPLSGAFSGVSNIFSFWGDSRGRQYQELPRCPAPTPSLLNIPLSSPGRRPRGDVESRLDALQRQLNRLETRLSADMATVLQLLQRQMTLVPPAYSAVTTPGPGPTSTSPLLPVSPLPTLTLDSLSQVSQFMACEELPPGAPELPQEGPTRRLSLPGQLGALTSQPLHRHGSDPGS
Summary of the method: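 Measured: FluxOR fluorescence after thallium stimulation in U2OS cells transduced with hERG by baculovirus. Compounds pre-incubated around 10 min; medium Opti-MEM with 2% FCS. AC50 from Hill equation.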

Row | SMILES | Potency
1 | C=CC1=C(C(=O)O)N2C(=O)[C@@H](NC(=O)/C(=N\O)c3csc(N)n3)[C@H]2SC1 (stereo in doubt) | inactive
2 | CCOC(=O)[C@H](CS)NCCN[C@@H](CS)C(=O)OCC | inactive
3 | CC(=O)Nc1c(I)c(C(=O)N[C@H]2C(O)O[C@H](CO)[C@@H](O)[C@@H]2O)c(I)c(N(C)C(C)=O)c1I (stereo not given in full) | inactive
4 | Nc1nc(/C(=C/CC(=O)O)C(=O)N[C@@H]2C(=O)N3C(C(=O)O)=CCS[C@H]23)cs1 | inactive
5 | CC[C@H]1OC(=O)C[C@@H](O)[C@H](C)[C@@H](O[C@@H]2O[C@H](C)[C@@H](O[C@H]3C[C@@](C)(O)[C@@H](O)[C@H](C)O3)[C@H](N(C)C)[C@H]2O)[C@@H](CC=O)C[C@@H](C)C(=O)/C=C/C(C)=C/[C@@H]1CO[C@@H]1O[C@H](C)[C@@H](O)[C@@H](OC)[C@H]1OC | inactive
6 | CC(C)C[C@H](NC(=O)[C@@H](COC(C)(C)C)NC(=O)[C@H](Cc1ccc(O)cc1)NC(=O)[C@H](CO)NC(=O)[C@H](Cc1c[nH]c2ccccc12)NC(=O)[C@H](Cc1cnc[nH]1)NC(=O)[C@@H]1CCC(=O)N1)C(=O)N[C@@H](CCCN=C(N)N)C(=O)N1CCC[C@H]1C(=O)NNC(N)=O | inactive
7 | CC(O)[C@@H]1NC(=O)[C@H](Cc2ccccc2)NC(=O)[C@H](C(C)O)NC(=O)[C@H](CCCCN)NC(=O)[C@H](Cc2c[nH]c3ccccc23)NC(=O)[C@H](Cc2ccccc2)NC(=O)[C@H](Cc2ccccc2)NC(=O)[C@H](CC(N)=O)NC(=O)[C@H](CCCCN)NC(=O)[C@@H](NC(=O)CNC(=O)[C@H](C)N)CSSC[C@@H](C(=O)O)NC(=O)[C@H](CO)NC1=O (stereo not given in full) | inactive
8 | CN[C@H](CC(C)C)C(=O)N[C@H]1C(=O)N[C@@H](CC(N)=O)C(=O)N[C@H]2C(=O)N[C@H]3C(=O)N[C@H](C(=O)N[C@@H](C(=O)O)c4cc(O)cc(O)c4-c4cc3ccc4O)[C@H](O)c3ccc(c(Cl)c3)Oc3cc2cc(c3O[C@@H]2O[C@H](CO)[C@@H](O)[C@H](O)[C@H]2O[C@H]2C[C@](C)(N)C(O)[C@H](C)O2)Oc2ccc(cc2Cl)[C@H]1O (stereo not given in full) | inactive
9 | NC(=O)OC[C@@H]1[C@H](NC(=O)/C(=N\OCC(=O)O)c2csc(N)n2)C(=O)N1S(=O)(=O)O | inactive
10 | C[C@]12CC[C@@H]3c4ccc(O)cc4CC[C@H]3[C@@H]1CC[C@@H]2OP(=O)(O)O | inactive
